Inconclusive results are not listed. Activity calls are given as the source filed them.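 Rule for the calls, unless noted: active = normalized viability below 100% at a tested concentration; inactive = the rest.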

Assay [1] is described as follows: growth inhibition of DIPG glioma cells, dose response, cell-based, SU-DIPG-XVII, MIPE5.0, CellTiter-Glo, qHTS (AID 1347060; cut-off not given, nearly all actives have AC50 up to about 26 µM;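 for AC50: cells exposed to compound for 48 hours before viability readout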). The note with it: SU-DIPG-XVII viability, CellTiter-Glo ATP luminescence.
Assay [2] is described as follows: growth inhibition of DIPG glioma cells, dose response, cell-based, SU-DIPG-XIII, MIPE4.0, CellTiter-Glo, qHTS (AID 1347061; cut-off not given, nearly all actives have AC50 up to about 37 µM;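 note: cells exposed to compound for 48 hours before readout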). The note with it: SU-DIPG-XIII viability, CellTiter-Glo ATP luminescence.
The nature of assay [3]: growth inhibition of DIPG glioma cells, dose response, cell-based, SU-DIPG-XIII, MIPE5.0, CellTiter-Glo, qHTS (AID 1347064; cut-off not given, nearly all actives have AC50 up to about 23 µM;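 for AC50: cells exposed to compound for 48 hours before the viability read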). The note with it: SU-DIPG-XIII viability, CellTiter-Glo ATP luminescence.
Assay [4] in a line: viability loss in pontine glioma line – cell-based, SU-DIPG-XXV, MIPE5.0, CellTiter-Glo, qHTS, dose response (AID 1347065; cut-off not given, nearly all actives have AC50 up to about 26 µM;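 note: cells exposed to compound for 48 hours before ATP readout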). The note with it: CellTiter-Glo ATP luminescence.
The nature of assay [5]: SU-DIPG-VI glioma cell viability, MIPE4.0 library, CellTiter-Glo luminescence, qHTS (AID 1347066; cut-off not given, nearly all actives have AC50 up to about 30 µM;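 note: cells exposed to compound for 48 hours before readout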). The following applies: CellTiter-Glo ATP luminescence.
A short description of assay [6]: modifiers of HSF1 nuclear foci, imaging, Selleck Cancer Library (AID 1347162; in the data active = plate-normalised HSF1 focus index below about 0.46). The following applies: human cells, at 10 µM; SSMD: measured here: HSF1 foci SSMD mean; cell count: measured here: cell number; plate-normalised HSF1 focus index: stronger effect = lower value.
A short description of assay [7]: ovarian cancer cell viability with rucaparib, profiling panel, oncology-focused library, rucaparib conditional (AID 1508598). The following applies: patient-derived ovarian cancer cells, CellTiter-Glo viability, 144 h, stronger effect = lower value.
Assay [8] in a line: growth inhibition of DIPG glioma cells, dose response, cell-based, SU-DIPG-IV, MIPE4.0, CellTiter-Glo, qHTS (AID 1347063; cut-off not given, nearly all actives have AC50 up to about 30 µM;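 note: compound exposure lasted 48 hours before the viability readout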). The note with it: SU-DIPG-IV viability, CellTiter-Glo ATP luminescence.
Assay [9] in a line: JHH-DIPG-1 glioma cell viability, MIPE5.0 library, CellTiter-Glo luminescence, qHTS (AID 1347067; cut-off not given, nearly all actives have AC50 up to about 26 µM;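 note: cells exposed to compound for 48 hours before readout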). The following applies: JHH-DIPG-1 glioma viability, CellTiter-Glo ATP luminescence.
Assay [10] is described as follows: SU-DIPG-XXV glioma cell viability, MIPE5.0 library, qHTS (AID 1347068; cut-off not given, nearly all actives have IC50 up to about 30 µM;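 for IC50: cells exposed to compound for 48 hours before viability readout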).
Assay [11] can be described thus: sensitizers of A549 cells to miR-34 induction, primary screen, imaging, A549 dox-inducible miR-34, nuclei and caspase counts (AID 1347080;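 active = compounds whose cell count with miR-34 switched on is under 0.7 times the count with it off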). The following applies: A549 miR-34 inducible, Hoechst nuclei count, 48 h.
Assay [12] in a line: survival rescue of mitochondrial mutant cells in low glucose, primary screen, MELAS cybrids, Rieske KO mouse fibroblasts, CellTiter-Glo (AID 1508586;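 active = mean z-score across replicates of 1.96 or higher in either the MELAS or the Rieske mutant cell line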;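 note: z relative to plate mean and SD of compound and empty wells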).

For the compound `CO[C@@H](C(=O)N1Cc2[nH]nc(NC(=O)c3ccc(N4CCN(C)CC4)cc3)c2C1)c1ccccc1`, the AC50 in assay [1] was 0.525 µM (active); in [2], 1.87 µM (active); in assay [3] it was 1.05 µM (active); in assay [4], 0.372 µM (active). In addition, in assay [5], the call was inactive. Also, the SSMD in assay [6] amounted to 1.91. The cell count in [6] was determined as 6850. Further, in [6], the plate-normalised HSF1 focus index was 1.1 (inactive). The viability was 122% (inactive) in assay [7] (at 0.000305 µM, OCI-C5x cells, with rucaparib 10 µM, 100% = cells with rucaparib alone); 95% (active) in assay [7] (at 0.000305 µM, OCI-C5x cells, without rucaparib); 88.8% (active) in assay [7] (at 0.000305 µM, OCI-P5x cells, with rucaparib 20 µM, 100% = cells with rucaparib alone); 84.6% (active) in assay [7] (at 0.000305 µM, OCI-P5x cells, without rucaparib); 113% (inactive) in assay [7] (at 0.00122 µM, OCI-C5x cells, with rucaparib 10 µM, 100% = cells with rucaparib alone); 106% (inactive) in assay [7] (at 0.00122 µM, OCI-C5x cells, without rucaparib). Further, the viability is 89.5% (active) in assay [7] (at 0.00122 µM, OCI-P5x cells, with rucaparib 20 µM, 100% = cells with rucaparib alone); 84.3% (active) in assay [7] (at 0.00122 µM, OCI-P5x cells, without rucaparib); 96% (active) in [7] (at 0.00488 µM, OCI-C5x cells, with rucaparib 10 µM, 100% = cells with rucaparib alone); 104% (inactive) in assay [7] (at 0.00488 µM, OCI-C5x cells, without rucaparib); 91.4% (active) in assay [7] (at 0.00488 µM, OCI-P5x cells, with rucaparib 20 µM, 100% = cells with rucaparib alone); 88.2% (active) in [7] (at 0.00488 µM, OCI-P5x cells, without rucaparib). The viability in assay [7] (at 0.0195 µM, OCI-C5x cells, with rucaparib 10 µM, 100% = cells with rucaparib alone) is 96.4% (active); in [7] (at 0.0195 µM, OCI-C5x cells, without rucaparib) it was 81% (active); in [7] (at 0.0195 µM, OCI-P5x cells, with rucaparib 20 µM, 100% = cells with rucaparib alone), 95.5% (active); in [7] (at 0.0195 µM, OCI-P5x cells, without rucaparib), 93.2% (active); in [7] (at 0.0781 µM, OCI-C5x cells, with rucaparib 10 µM, 100% = cells with rucaparib alone), 57.5% (active); in [7] (at 0.0781 µM, OCI-C5x cells, without rucaparib), 79.9% (active). Besides, the viability is 91.5% (active) in [7] (at 0.0781 µM, OCI-P5x cells, with rucaparib 20 µM, 100% = cells with rucaparib alone); 73.7% (active) in assay [7] (at 0.0781 µM, OCI-P5x cells, without rucaparib); 66.2% (active) in [7] (at 0.313 µM, OCI-C5x cells, with rucaparib 10 µM, 100% = cells with rucaparib alone); 89.6% (active) in assay [7] (at 0.313 µM, OCI-C5x cells, without rucaparib); 75.2% (active) in assay [7] (at 0.313 µM, OCI-P5x cells, with rucaparib 20 µM, 100% = cells with rucaparib alone); 64.1% (active) in [7] (at 0.313 µM, OCI-P5x cells, without rucaparib). Also, the viability in [7] (at 1.25 µM, OCI-C5x cells, with rucaparib 10 µM, 100% = cells with rucaparib alone) was 84.8% (active); in [7] (at 1.25 µM, OCI-C5x cells, without rucaparib), 112% (inactive); in [7] (at 1.25 µM, OCI-P5x cells, with rucaparib 20 µM, 100% = cells with rucaparib alone) it was 72.6% (active); in assay [7] (at 1.25 µM, OCI-P5x cells, without rucaparib), 60% (active); in assay [7] (at 5 µM, OCI-C5x cells, with rucaparib 10 µM, 100% = cells with rucaparib alone), 71.1% (active); in assay [7] (at 5 µM, OCI-C5x cells, without rucaparib), 88.4% (active). Further, the viability in assay [7] (at 5 µM, OCI-P5x cells, with rucaparib 20 µM, 100% = cells with rucaparib alone) was 19.1% (active); in assay [7] (at 5 µM, OCI-P5x cells, without rucaparib), 17% (active).
`COc1ccc(-c2oc3c(CC=C(C)C)c(OC4O[C@H](CO)[C@@H](O)[C@H](O)[C@H]4O)cc(O)c3c(=O)c2OC2O[C@@H](C)[C@H](O)[C@@H](O)[C@H]2O)cc1` (some centres not stated): the result in [1], in [2], in assay [4], in assay [9] and in assay [10] was inactive. The AC50 in [8] and in assay [5] was 14.8 µM (active) throughout.
`CO[C@H]1C[C@@H]2CC[C@@H](C)[C@@](O)(O2)C(=O)C(=O)N2CCCC[C@H]2C(=O)O[C@H]([C@H](C)C[C@@H]2CC[C@@H](OC(=O)C(C)(CO)CO)[C@H](OC)C2)CC(=O)[C@H](C)/C=C(\C)[C@@H](O)[C@@H](OC)C(=O)[C@H](C)C[C@H](C)/C=C/C=C/C=C/1C`: the AC50 in assay [1] was 14.4 µM (active); in assay [4], 12.9 µM (active); in assay [5] it was 9.35 µM (active); in [9], 14.4 µM (active). In assay [2], the result was inactive. In assay [6], this compound registered an SSMD of 0.578. This compound had a cell count in assay [6] of 6900. Further, in [6], the plate-normalised HSF1 focus index was 1.05 (inactive).
For the compound `CN[C@@H](C)C(=O)N[C@H]1CCCC[C@H]2CC[C@@H](C(=O)N[C@@H](c3ccccc3)c3cn(CCCCc4ccc(CCCCn5cc([C@@H](NC(=O)[C@@H]6CC[C@@H]7CCCC[C@H](NC(=O)[C@H](C)NC)C(=O)N76)c6ccccc6)nn5)cc4)nn3)N2C1=O`, the compound was called inactive in assay [1], in assay [2], in [3], in [5] and in assay [9].
Turning to `CC1(C)CCC(CN2CCN(c3ccc(C(=O)NS(=O)(=O)c4ccc(NCC5CCOCC5)c([N+](=O)[O-])c4)c(Oc4cnc5[nH]ccc5c4)c3)CC2)=C(c2ccc(Cl)cc2)C1`, the half-maximal activity concentration (AC50) was 18.6 µM (active) in [1]; 10.5 µM (active) in [8]; 0.417 µM (active) in assay [4]; 7.43 µM (active) in [5]; 13.2 µM (active) in assay [9]. Besides, the call in assay [2] and in assay [10] was inactive. Besides, the fold change is 1.1 (inactive) in assay [11] (stronger effect = lower value, cell number ratio, induced over uninduced) and 0.349 in assay [11] (measured here: relative caspase fold change +Dox/-Dox). In addition, the cell count was 5370 in assay [11] (measured here: total cells with miR-34 induction, stronger effect = lower value) and 4860 in assay [11] (measured here: total cells without miR-34 induction). Besides, the z-score is -0.355 (inactive) in assay [12] (MELAS cybrid survival, CellTiter-Glo 48 h, stronger effect = higher value) and 0.0474 in assay [12] (Rieske KO mouse fibroblast survival, CellTiter-Glo 72 h).
On to `CCc1cc(-c2n[nH]c(C)c2-c2ccc3c(c2)OCCO3)c(O)cc1O`, for which the AC50 in assay [1] is 18.6 µM (active); in assay [2], 7.43 µM (active); in assay [8], 2.64 µM (active); in assay [4] it was 16.6 µM (active); in [9], 20.9 µM (active). For the same compound, the 50% inhibitory concentration (IC50) in assay [10] was 20.9 µM (active). The compound also came in with an SSMD in assay [6] of 1.15. The cell count in [6] was 5920. Further, the plate-normalised HSF1 focus index in assay [6] was 1.07 (inactive).
